Screening results: PubChem, National Center for Advancing Translational Sciences (NCATS)
Most compounds without a hit are left out; they make up all but 19% or so of the library.
TDP1 block – inhibitors of human tyrosyl-DNA phosphodiesterase TDP1; Q9NUW8; recombinant TDP1, AlphaScreen DNA substrate cleavage; Potency, µM (highest dose often 130 µM), inactives show top-dose activity change, negative = inhibition, hits mostly inhibitors; 350,000 compounds, 0.28% hits; also: nearly all actives have a fitted effect of over 40% in size
Target sequence (Q9NUW8 whole entry, looked up): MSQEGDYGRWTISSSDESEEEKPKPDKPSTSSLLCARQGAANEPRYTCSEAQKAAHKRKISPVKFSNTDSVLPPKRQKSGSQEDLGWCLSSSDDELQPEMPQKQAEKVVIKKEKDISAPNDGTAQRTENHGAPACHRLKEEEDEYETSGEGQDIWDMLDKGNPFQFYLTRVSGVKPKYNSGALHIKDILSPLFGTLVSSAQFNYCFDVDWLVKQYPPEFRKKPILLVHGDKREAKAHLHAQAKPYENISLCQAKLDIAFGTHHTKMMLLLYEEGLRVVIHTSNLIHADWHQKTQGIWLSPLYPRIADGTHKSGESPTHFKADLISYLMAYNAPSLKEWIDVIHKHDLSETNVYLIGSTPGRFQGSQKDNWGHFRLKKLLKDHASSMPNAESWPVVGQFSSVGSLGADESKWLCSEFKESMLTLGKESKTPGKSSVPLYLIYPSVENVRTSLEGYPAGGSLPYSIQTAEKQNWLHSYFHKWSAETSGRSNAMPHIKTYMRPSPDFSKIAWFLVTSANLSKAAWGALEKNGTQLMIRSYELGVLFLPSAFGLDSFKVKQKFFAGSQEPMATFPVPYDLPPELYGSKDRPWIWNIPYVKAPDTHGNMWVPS
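Here, a 5' biotin and 3' phosphotyrosine-FITC DNA oligonucleotide reports Tdp1 activity: intact substrate bridges AlphaScreen beads, while cleavage leaves a 3' phosphate and drops signal. All incubations at room temperature.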
DT40 TDP1 CPT – DT40-hTDP1 cell growth loss with CPT | AID 686979 | 420,000 compounds, 12% hits | chicken DT40 Tdp1-/-;hTDP1 cells + 20 nM CPT, ATP luminescence, 48 h | Potency, µM (doses to about 46.2 µM), inactives show at the highest dose activity change, negative = growth inhibition, actives largely listed as inhibitors; also: nearly all actives have a fitted effect of over 55% in size
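Chicken DT40 Tdp1-/- cells complemented with human TDP1, 400 cells/well, exposed to compounds plus 20 nM camptothecin for at least 48 h at 37 C; viability read as ATP content by CellTiter-Glo luminescence.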
VP16 counter – Gal4-VP16 reporter inhibition counter-screen | Drosophila S2 Gal4-VP16 UAS-luciferase, luminescence, 20 h | Potency, µM (doses to about 53.6 µM), for inactives: at the top dose activity, negative = inhibition, hits mostly inhibitors | 310,000 compounds, 3.5% hits | AID 2546;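 also: Gal4-VP16 expression switched on by copper sulfate through the metallothionein promoter; nearly all actives have a fitted effect of over 50% in size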
RORgamma inh – ROR gamma (mouse) transcription inhibition | Drosophila S2 Gal4-RORgamma UAS-luciferase reporter, 20 h | Potency, µM (doses to about 53.6 µM), for inactives: top-dose activity change, negative = inhibition, usual class: inhibitors | 310,000 compounds, 5.4% hits; also: nearly all actives have a fitted effect of over 60% in size
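Drosophila Schneider cells stably carrying a metallothionein-driven Gal4 DBD–ROR gamma fusion and a UAS-Photinus luciferase reporter were exposed to compound for 1 hr, then induced with copper sulfate (700 uM final) for 20 hr at ambient temperature before luminescence reading.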
TDP1 cell noCPT – qHTS for Inhibitors of human tyrosyl-DNA phosphodiesterase 1 (TDP1): qHTS in cells in absence of CPT | DT40 Tdp1-/- hTDP1 cells, no CPT, ATP luminescence, 48 h | Potency, µM (top dose mostly 46.2 µM), for inactives: at the top dose activity change, negative = growth inhibition, most hits filed as inhibitors | 420,000 compounds, 15% hits | AID 686978, 2013; also: nearly all actives have a fitted effect of over 55% in size
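Growth of hTDP1-complemented DT40 Tdp1-knockout cells is measured by ATP luminescence after at least 48 hr compound exposure at 37 °C, with DMSO substituting for the 20 nM CPT used in the parallel screen.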
Numbers without * were called inactive; ? = inconclusive; / = not tested or not shown; [ ] = dose if it differs, or a comment. Calls follow the shape of the dose curve; as a rule, active = well fitted curve in the direction sought with a large enough effect; inconclusive = small, poorly fitted or top-dose-only effect, or another doubt; inactive = no such curve, though single readings can be large; an effect the other way counts as inactive or inconclusive. % is scaled to controls: 0 for no effect and ±100 for the full control effect; potency is read from the fitted curve at half-maximal effect.

SMILES | TDP1 block | DT40 TDP1 CPT | VP16 counter | RORgamma inh | TDP1 cell noCPT
Cc1oc2cc3oc(=O)c(CCC(=O)NC4CC4)c(C)c3cc2c1C | / | 5.8µM* | -12% | 57% | 9.2µM*
CCN(CC)C(=O)CSc1nc2ccccc2c(=O)n1-c1cccc(OC)c1 | 3% | ? | 4% | -10% | 15µM*
CCN(CCn1cccn1)Cc1cn[nH]c1-c1cccc2ccccc12 | 8% | -14% | 2% | -17% | -16%
Cc1ccc2[nH]c(=O)c(CN(Cc3cccs3)Cc3nnnn3CC3CCCO3)cc2c1 (configuration not stated) | 2% | ? | 7% | 14% | 18µM*
CCCC1COC(Cn2cncn2)(c2ccc(C)cc2)O1 (configuration not stated) | 0% | 23µM* | 3% | -24% | 11µM*
O=c1[nH]cnc2c1[nH]c(=S)n2C1O[C@@H](CO)[C@H](O)[C@@H]1O (some centres not stated) | 3% | -7% | / | / | -5%
CC(=O)NC1=NN(C(C)=O)C(c2ccc(C)cc2)S1 (configuration not stated) | -8% | -20% | -8% | 12% | -16%
CN(Cc1ccccc1)C(=O)c1[nH]cnc1C(=O)NC1CCN(C(=O)OC(C)(C)C)CC1 | 3% | 21µM* | / | / | ?
CCN1CCN(Cc2ccc(NC(=O)c3cc(NC(=O)c4ccno4)cc(OC)c3)cc2C(F)(F)F)CC1 | 4% | ? | -1% | -9% | 23µM*
O=C(CCC(=O)OCC(=O)c1ccc(-c2ccccc2)cc1)Nc1cccc(Cl)c1 | 2% | 2% | 13µM* | 7.1µM* | 1%
O=C1C2C(c3ccccc3)CC=CC2[C@H](c2cccc([N+](=O)[O-])c2)N1Cc1ccccc1 (some centres not stated) | 7% | 16µM* | -16% | 5% | ?
C=C(C)C1CC=C(C)/C(=N/NC(=O)COc2cccc(C)c2)C1 (configuration not stated) | 0% | ? | 8% | 8% | ?
Nc1ccc(Nc2ccccc2N)cc1 | 8% | 5.2µM* | -4% | ? | 10µM*
CCN(CC)C(=O)CSc1nc(-c2ccc(C)cc2)nc2c1Cc1c(CO)cnc(C)c1O2 | 3% | 9.2µM* | / | / | 8.2µM*
CC(C(=O)N1CCN(Cc2ccc3c(c2)OCO3)CC1)n1cc([N+](=O)[O-])cn1 (configuration not stated) | 11% | 8% | -10% | 40% | -9%
Cc1oc(-c2ccc(Cl)cc2)nc1CN1CCC(C(=O)NCCCN2CCOCC2)CC1 | 7% | 29µM* | -6% | -1% | ?
Nc1ccn([C@@H]2O[C@H](C(=O)NCCCN3CCCC3=O)[C@@H](O)[C@H]2O)c(=O)n1 | / | -11% | / | / | 3%
O=C(CSc1nnc(-c2ccc3c(c2)OCO3)o1)Nc1c(F)cccc1F | 1% | -5% | / | / | 2%
Cc1ccc(-c2onc(C)c2C)cc1S(=O)(=O)N1CCC(C)CC1 | -8% | 21µM* | / | / | ?
O=C(NN=Cc1c(O)ccc2ccccc12)C1CC1 | / | 5.8µM* | / | / | 5.2µM*
Cc1ccc(NC(=S)N2CCN(S(C)(=O)=O)CC2)cc1 | 8%[56.1 µM] | 1% | 11% | -4% | 7%
O=C(c1cccnc1)C1CCCN(Cc2ccc3c(c2)CN(C(=O)c2cnccn2)CCO3)C1 (configuration not stated) | / | 24%[9.04 µM] | / | / | -17%
Cn1nnnc1SCCCNCc1cccc(OCc2ccccc2F)c1 | -3% | ? | / | / | ?
C[C@H](CO)N1C[C@H](C)[C@H](CN(C)C(=O)c2ccc3ccn(C)c3c2)OCc2cnnn2CCCC1=O | / | -4% | / | / | -24%
CCN1/C(=C\C=C2\C(=O)N(c3ccccc3)C(=S)N2C)Sc2ccccc21 | 5% | ? | -1% | -13% | 10µM*
SMILES | TDP1 block | DT40 TDP1 CPT | VP16 counter | RORgamma inh | TDP1 cell noCPT
CC(C(=O)Nc1ccccc1)N1C(=O)c2ccccc2C1=O (configuration not stated) | -3% | 9% | -1% | -1% | 8%
CCOc1ccc(NC(=O)CSc2nc3ccsc3c(=O)n2CC)cc1 | 0% | -22% | / | / | -20%
Cc1c(C(=O)NCc2ccoc2)oc2ccc3c(c12)C(=O)CC(C)(C)O3 | -2% | 15µM* | ? | ? | ?
COc1ccc(C(O)c2nc(-c3ccoc3)cs2)cc1 (configuration not stated) | / | -25% | / | / | ?
Cc1cccc(CSC2=CS(=O)(=O)c3ccccc3N2)c1 | 7% | ? | -4% | 28% | 23µM*
COc1ccc(Nc2nc(OC)nc(OC)n2)cc1 | / | 1% | -8% | 32% | -5%
